# Measurements from ChEMBL document CHEMBL1961873, “Compounds: GSK PKIS; Assays: Nanosyn kinase panel” (2012).
# Columns and labels:
# [1] = target: Fibroblast growth factor receptor 4 (Homo sapiens) (UniProt P22455); conditions: at 1 µM;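 also: reported figure is the averaged percent inhibition of FGFR4, from the GSK PKIS kinase screening panel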
# [2] = target: Tyrosine-protein kinase Fgr (Homo sapiens) (UniProt P09769); conditions: at 0.1 µM
# [3] = target: Tyrosine-protein kinase Fgr (Homo sapiens) (UniProt P09769); conditions: at 1 µM
# [4] = target: Vascular endothelial growth factor receptor 1 (Homo sapiens) (UniProt P17948); conditions: at 0.1 µM
# [5] = target: Vascular endothelial growth factor receptor 1 (Homo sapiens) (UniProt P17948); conditions: at 1 µM
# [6] = target: Receptor-type tyrosine-protein kinase FLT3 (Homo sapiens) (UniProt P36888); conditions: at 0.1 µM
# [7] = target: Receptor-type tyrosine-protein kinase FLT3 (Homo sapiens) (UniProt P36888); conditions: at 1 µM
# [8] = tested on: T1, Receptor-type tyrosine-protein kinase FLT3 (Homo sapiens), P36888 [D835Y]; conditions: at 0.1 µM
# T1 sequence (whole entry): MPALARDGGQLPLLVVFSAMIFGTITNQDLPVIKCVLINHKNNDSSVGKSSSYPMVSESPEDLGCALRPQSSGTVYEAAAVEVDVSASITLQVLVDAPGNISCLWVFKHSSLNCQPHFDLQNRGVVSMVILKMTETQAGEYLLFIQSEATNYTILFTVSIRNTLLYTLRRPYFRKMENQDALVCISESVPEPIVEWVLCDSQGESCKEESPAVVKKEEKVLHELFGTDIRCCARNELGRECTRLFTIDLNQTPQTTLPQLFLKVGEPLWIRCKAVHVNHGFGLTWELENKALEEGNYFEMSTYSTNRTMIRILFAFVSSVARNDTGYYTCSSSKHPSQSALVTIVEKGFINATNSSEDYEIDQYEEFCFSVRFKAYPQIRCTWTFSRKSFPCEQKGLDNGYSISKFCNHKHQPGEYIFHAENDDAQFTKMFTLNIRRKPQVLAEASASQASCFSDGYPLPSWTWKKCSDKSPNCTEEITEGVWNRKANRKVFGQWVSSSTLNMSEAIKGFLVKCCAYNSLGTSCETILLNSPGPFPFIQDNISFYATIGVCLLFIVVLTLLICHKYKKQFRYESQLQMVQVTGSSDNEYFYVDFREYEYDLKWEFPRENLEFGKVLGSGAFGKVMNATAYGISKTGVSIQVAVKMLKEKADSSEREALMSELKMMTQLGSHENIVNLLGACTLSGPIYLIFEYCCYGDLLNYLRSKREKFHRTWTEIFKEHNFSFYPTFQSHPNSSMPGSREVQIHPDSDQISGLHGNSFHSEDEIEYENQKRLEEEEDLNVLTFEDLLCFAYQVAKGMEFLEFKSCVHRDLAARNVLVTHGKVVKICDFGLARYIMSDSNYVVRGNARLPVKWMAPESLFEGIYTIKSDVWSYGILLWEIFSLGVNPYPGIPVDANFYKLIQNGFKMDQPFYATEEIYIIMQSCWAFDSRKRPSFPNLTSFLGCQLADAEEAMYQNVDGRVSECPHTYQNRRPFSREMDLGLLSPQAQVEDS
# [9] = target: Non-receptor tyrosine-protein kinase TYK2 (Homo sapiens) (UniProt P29597); conditions: at 1 µM;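 also: values are mean percent inhibition of TYK2 kinase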
# [10] = target: T2, Tyrosine-protein kinase receptor TYRO3 (Homo sapiens) (UniProt Q06418); conditions: at 0.1 µM
# T2 sequence (whole entry): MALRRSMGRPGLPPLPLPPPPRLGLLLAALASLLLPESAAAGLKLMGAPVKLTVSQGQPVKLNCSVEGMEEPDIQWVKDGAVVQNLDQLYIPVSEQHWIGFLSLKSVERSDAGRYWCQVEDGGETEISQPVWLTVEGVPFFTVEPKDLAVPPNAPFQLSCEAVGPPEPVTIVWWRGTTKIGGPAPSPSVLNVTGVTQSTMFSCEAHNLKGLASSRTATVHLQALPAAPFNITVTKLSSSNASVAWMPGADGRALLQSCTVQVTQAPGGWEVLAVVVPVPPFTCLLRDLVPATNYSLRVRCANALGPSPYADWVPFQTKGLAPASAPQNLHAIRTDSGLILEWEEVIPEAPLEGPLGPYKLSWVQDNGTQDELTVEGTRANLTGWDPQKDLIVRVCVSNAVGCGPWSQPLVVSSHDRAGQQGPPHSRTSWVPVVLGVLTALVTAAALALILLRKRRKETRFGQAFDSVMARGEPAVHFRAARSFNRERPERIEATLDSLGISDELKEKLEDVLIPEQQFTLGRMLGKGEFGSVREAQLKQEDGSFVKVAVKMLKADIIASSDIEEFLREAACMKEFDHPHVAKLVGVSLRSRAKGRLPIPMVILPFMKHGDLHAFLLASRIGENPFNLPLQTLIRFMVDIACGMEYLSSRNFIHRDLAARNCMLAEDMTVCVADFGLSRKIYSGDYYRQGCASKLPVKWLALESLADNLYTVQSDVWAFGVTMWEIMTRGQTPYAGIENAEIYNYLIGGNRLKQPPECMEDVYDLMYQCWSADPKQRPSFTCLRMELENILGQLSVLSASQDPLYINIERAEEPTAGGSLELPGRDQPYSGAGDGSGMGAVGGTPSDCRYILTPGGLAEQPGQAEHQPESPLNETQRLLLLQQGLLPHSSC
# [11] = target: T2, Tyrosine-protein kinase receptor TYRO3 (Homo sapiens); conditions: at 1 µM
# [12] = target: Tyrosine-protein kinase Yes (Homo sapiens) (UniProt P07947); conditions: at 0.1 µM
# [13] = target: Tyrosine-protein kinase Yes (Homo sapiens) (UniProt P07947); conditions: at 1 µM
# [14] = target: T3, Tyrosine-protein kinase ZAP-70 (Homo sapiens) (UniProt P43403); conditions: at 0.1 µM
# T3 sequence (whole entry): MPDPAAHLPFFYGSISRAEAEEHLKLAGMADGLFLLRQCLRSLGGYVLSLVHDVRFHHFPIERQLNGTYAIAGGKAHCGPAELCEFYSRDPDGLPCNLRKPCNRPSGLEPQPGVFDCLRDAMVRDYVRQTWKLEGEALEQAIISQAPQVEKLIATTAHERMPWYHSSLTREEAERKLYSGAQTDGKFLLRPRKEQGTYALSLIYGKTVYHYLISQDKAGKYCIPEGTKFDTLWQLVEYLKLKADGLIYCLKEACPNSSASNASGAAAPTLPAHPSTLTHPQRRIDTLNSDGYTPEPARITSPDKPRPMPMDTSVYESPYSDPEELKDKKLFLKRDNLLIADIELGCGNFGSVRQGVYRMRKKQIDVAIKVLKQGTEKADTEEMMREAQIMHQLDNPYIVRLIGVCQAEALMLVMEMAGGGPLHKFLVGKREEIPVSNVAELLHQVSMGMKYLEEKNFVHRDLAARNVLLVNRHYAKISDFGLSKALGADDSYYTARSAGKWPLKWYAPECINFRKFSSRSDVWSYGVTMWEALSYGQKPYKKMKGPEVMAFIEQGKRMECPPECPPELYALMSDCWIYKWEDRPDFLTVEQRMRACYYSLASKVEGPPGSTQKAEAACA
# [15] = target: T3, Tyrosine-protein kinase ZAP-70 (Homo sapiens); conditions: at 1 µM
# [16] = target: Serine/threonine-protein kinase B-raf (Homo sapiens) (UniProt P15056); conditions: at 0.1 µM
# [17] = target: Serine/threonine-protein kinase B-raf (Homo sapiens) (UniProt P15056); conditions: at 1 µM
# [18] = tested on: Serine/threonine-protein kinase B-raf (Homo sapiens), P15056 [V600E]; conditions: at 0.1 µM
# [19] = tested on: Serine/threonine-protein kinase B-raf (Homo sapiens), P15056 [V600E]; conditions: at 1 µM
# [20] = target: RAF proto-oncogene serine/threonine-protein kinase (Homo sapiens) (UniProt P04049); conditions: at 0.1 µM;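 also: values are mean CRAF kinase inhibition from profiling of the GSK Published Kinase Inhibitor Set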
# Chain of RAF proto-oncogene serine/threonine-protein kinase (Homo sapiens) (P04049 whole entry): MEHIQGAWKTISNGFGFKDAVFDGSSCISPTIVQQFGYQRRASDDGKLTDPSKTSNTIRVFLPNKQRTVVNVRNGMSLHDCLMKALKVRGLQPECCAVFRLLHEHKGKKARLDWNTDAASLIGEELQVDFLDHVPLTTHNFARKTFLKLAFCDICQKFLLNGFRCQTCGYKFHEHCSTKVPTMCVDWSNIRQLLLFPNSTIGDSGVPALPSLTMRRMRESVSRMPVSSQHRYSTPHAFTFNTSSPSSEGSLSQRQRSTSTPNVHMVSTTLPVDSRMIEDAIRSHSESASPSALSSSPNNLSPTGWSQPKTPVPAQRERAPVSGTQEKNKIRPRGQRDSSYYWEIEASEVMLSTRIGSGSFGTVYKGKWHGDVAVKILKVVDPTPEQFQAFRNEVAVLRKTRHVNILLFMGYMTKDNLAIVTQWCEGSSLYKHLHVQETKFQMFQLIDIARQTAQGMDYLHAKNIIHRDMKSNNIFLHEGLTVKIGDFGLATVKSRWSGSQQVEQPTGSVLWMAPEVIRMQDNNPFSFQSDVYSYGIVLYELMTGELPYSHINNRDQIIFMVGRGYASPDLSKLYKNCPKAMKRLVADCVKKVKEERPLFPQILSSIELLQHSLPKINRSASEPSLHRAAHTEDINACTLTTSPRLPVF
# Chain of Tyrosine-protein kinase Fgr (Homo sapiens) (P09769 2-529 limits assumed): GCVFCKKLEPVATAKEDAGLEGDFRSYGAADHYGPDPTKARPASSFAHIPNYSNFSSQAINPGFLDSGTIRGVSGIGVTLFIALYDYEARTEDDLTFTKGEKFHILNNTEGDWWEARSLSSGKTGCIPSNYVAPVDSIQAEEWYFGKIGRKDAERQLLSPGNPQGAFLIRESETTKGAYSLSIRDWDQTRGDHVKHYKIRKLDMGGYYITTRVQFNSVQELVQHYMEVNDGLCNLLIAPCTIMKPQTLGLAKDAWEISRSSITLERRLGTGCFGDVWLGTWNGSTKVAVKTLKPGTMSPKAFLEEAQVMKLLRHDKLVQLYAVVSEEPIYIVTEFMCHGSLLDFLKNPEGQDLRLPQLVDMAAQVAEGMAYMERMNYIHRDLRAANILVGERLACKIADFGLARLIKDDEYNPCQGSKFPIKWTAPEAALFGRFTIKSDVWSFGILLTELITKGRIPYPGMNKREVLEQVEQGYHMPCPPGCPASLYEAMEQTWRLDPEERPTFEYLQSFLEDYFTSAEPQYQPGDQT
# Chain of Tyrosine-protein kinase Yes (Homo sapiens) (P07947 2-543 limits assumed): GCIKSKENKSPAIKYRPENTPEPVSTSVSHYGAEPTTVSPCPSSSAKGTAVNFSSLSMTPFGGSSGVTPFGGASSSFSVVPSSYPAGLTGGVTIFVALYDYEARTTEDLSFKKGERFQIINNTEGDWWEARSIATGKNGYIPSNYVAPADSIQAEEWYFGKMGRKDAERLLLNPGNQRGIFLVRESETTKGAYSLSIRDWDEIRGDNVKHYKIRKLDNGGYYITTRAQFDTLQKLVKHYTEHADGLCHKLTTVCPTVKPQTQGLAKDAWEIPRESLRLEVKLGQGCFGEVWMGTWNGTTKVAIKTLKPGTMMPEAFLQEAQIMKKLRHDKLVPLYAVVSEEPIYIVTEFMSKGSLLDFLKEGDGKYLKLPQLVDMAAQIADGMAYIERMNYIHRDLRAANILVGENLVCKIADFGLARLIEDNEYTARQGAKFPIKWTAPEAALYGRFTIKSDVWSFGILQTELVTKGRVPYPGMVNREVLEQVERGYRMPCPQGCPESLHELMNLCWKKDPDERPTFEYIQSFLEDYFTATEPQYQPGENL
# Chain of Non-receptor tyrosine-protein kinase TYK2 (Homo sapiens) (P29597 whole entry): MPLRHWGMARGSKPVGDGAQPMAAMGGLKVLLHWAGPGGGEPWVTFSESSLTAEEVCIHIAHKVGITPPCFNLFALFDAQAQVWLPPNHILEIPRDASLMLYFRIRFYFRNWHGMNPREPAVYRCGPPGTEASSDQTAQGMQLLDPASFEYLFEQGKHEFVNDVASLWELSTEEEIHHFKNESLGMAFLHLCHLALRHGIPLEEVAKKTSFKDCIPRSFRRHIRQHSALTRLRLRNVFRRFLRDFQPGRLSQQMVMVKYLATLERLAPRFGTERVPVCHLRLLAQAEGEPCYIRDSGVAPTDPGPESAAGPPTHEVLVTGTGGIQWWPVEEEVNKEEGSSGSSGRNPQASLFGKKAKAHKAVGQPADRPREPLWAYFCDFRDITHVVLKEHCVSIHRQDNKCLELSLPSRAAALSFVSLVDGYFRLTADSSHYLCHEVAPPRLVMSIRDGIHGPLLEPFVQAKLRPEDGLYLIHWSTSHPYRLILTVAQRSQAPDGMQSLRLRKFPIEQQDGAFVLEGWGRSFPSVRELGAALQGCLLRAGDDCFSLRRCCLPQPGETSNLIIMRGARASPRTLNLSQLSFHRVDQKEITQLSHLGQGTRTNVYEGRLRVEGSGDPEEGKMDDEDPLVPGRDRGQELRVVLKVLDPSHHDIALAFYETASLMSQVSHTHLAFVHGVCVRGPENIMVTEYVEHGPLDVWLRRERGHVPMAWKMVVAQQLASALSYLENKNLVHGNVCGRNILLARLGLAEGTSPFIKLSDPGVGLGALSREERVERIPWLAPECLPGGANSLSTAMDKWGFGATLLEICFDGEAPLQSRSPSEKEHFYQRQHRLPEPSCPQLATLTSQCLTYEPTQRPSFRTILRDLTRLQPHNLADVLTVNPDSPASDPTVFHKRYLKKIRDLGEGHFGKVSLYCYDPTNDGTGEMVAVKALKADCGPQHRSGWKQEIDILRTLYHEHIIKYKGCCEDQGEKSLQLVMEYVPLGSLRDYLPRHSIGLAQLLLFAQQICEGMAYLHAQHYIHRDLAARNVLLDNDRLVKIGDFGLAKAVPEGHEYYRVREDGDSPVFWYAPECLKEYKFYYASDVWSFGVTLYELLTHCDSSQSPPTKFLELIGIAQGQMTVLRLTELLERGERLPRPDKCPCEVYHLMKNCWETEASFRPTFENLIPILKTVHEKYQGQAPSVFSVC
# Chain of Serine/threonine-protein kinase B-raf (Homo sapiens) (P15056 whole entry): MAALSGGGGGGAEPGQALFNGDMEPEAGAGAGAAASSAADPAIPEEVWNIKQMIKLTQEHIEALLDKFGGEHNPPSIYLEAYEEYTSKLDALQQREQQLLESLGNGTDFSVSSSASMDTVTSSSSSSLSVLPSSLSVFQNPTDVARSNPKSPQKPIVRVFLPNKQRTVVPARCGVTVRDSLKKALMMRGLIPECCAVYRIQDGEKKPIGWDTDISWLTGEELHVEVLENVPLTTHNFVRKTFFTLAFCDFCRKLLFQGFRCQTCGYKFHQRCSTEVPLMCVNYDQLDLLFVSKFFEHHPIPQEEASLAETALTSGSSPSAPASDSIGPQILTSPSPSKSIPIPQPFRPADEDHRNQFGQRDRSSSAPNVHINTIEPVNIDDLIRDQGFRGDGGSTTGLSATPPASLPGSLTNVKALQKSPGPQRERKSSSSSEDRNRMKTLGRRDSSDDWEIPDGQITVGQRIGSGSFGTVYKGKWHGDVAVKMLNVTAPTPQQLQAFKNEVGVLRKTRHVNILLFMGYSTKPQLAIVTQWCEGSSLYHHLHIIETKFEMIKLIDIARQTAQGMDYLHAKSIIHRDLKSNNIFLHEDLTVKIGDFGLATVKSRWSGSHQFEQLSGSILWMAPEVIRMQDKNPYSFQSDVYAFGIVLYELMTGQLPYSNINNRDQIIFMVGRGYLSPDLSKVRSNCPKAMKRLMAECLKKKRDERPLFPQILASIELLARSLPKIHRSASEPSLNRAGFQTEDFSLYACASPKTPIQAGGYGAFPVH
# Chain of Vascular endothelial growth factor receptor 1 (Homo sapiens) (P17948 whole entry): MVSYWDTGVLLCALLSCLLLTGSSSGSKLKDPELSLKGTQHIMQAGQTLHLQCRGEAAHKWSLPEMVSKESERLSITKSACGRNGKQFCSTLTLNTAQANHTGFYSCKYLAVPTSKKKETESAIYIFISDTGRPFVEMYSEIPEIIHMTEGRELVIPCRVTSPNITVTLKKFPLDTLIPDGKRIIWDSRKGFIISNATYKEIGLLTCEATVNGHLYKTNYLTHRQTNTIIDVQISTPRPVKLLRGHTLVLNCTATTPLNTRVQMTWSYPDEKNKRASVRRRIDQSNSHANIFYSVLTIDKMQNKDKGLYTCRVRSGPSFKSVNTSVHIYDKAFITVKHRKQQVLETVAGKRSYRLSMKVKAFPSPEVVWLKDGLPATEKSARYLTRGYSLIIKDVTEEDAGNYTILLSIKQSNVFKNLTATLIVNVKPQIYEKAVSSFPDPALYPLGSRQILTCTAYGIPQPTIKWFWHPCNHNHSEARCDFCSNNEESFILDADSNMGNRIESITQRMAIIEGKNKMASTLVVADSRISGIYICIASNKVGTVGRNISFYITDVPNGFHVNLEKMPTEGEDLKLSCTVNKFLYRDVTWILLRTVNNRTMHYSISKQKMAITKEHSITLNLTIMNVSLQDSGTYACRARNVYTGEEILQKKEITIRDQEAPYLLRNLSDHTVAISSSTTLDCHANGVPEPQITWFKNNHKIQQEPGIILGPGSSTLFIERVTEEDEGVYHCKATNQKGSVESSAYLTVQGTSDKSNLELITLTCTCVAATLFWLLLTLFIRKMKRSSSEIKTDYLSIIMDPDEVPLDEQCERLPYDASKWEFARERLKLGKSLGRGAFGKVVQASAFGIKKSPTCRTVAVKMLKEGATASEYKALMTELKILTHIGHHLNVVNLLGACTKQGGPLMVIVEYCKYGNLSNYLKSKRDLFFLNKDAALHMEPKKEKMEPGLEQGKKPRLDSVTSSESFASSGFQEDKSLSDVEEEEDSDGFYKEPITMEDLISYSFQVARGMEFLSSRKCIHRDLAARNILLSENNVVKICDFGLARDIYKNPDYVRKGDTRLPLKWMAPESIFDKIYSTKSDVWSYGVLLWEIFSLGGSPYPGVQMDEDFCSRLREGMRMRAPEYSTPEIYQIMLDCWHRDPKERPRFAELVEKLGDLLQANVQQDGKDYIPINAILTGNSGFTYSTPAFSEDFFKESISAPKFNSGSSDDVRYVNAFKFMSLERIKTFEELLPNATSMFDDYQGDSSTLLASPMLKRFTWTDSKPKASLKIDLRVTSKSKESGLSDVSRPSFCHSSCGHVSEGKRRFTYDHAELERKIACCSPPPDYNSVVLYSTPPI
# Chain of Serine/threonine-protein kinase B-raf (Homo sapiens), P15056 [V600E] (P15056 whole entry V600E): as the sequence (P15056 whole entry) above, with V600E counted along it
smiles,measurement,setting,value
COc1c(C(N)=O)cc(-c2ccc(Cl)cc2)cc1-c1ccc(S(N)(=O)=O)cc1,inhibition,[1],2.25%
same,inhibition,[2],0.21%
same,inhibition,[3],2.86%
same,inhibition,[4],-0.38%
same,inhibition,[5],2.07%
same,inhibition,[6],1.63%
same,inhibition,[7],3.25%
same,inhibition,[8],-1.44%
same,inhibition,[9],-6.53%
same,inhibition,[10],2.09%
same,inhibition,[11],2.96%
same,inhibition,[12],1.57%
same,inhibition,[13],4.52%
same,inhibition,[14],2.39%
same,inhibition,[15],4.12%
same,inhibition,[16],6.5%
same,inhibition,[17],8.57%
same,inhibition,[18],4.06%
same,inhibition,[19],3.68%
same,inhibition,[20],2.31%
CS(=O)(=O)CCNCc1ccc(-c2ccc3ncnc(Nc4ccc(OCc5cccc(C(F)(F)F)c5)cc4)c3c2)o1,inhibition,[1],1.52%
same,inhibition,[2],0.16%
same,inhibition,[3],3.55%
same,inhibition,[4],1.21%
same,inhibition,[5],2.94%
same,inhibition,[6],10.4%
same,inhibition,[7],28.9%
same,inhibition,[8],0.04%
same,inhibition,[9],-4.13%
same,inhibition,[10],0.61%
same,inhibition,[11],0.73%
same,inhibition,[12],0.5%
same,inhibition,[13],5.33%
same,inhibition,[14],3.18%
same,inhibition,[15],0.41%
same,inhibition,[16],6.08%
same,inhibition,[17],8.69%
same,inhibition,[18],4.37%
same,inhibition,[19],5.8%
same,inhibition,[20],1.96%
CC1=C(C(=O)Nc2ccc3[nH]ncc3c2)C(c2ccc(F)cc2)N=C(c2ccc(C(F)(F)F)nc2)N1 (stereo not given),inhibition,[1],4.41%
same,inhibition,[2],1.36%
same,inhibition,[3],7.33%
same,inhibition,[4],2.08%
same,inhibition,[5],3.96%
same,inhibition,[6],-0.83%
same,inhibition,[7],4.45%
same,inhibition,[8],-1.1%
same,inhibition,[9],-2.96%
same,inhibition,[10],2.47%
same,inhibition,[11],3.3%
same,inhibition,[12],1.26%
same,inhibition,[13],4.23%
same,inhibition,[14],2.61%
same,inhibition,[15],1.68%
same,inhibition,[16],1.92%
same,inhibition,[17],5.6%
same,inhibition,[18],1.17%
same,inhibition,[19],6.02%
same,inhibition,[20],1.11%
O=C(O[C@H]1CN[C@H](C#Cc2cc3ncnc(Nc4ccc5c(cnn5Cc5ccccc5)c4)c3s2)C1)N1CCOCC1,inhibition,[1],0.38%
same,inhibition,[2],2.54%
same,inhibition,[3],11.2%
same,inhibition,[4],-2.71%
same,inhibition,[5],0.04%
same,inhibition,[6],-2.76%
same,inhibition,[7],-3.41%
same,inhibition,[8],-5.14%
same,inhibition,[9],1.01%
same,inhibition,[10],-0.42%
same,inhibition,[11],1.4%
same,inhibition,[12],1.73%
same,inhibition,[13],23.1%
same,inhibition,[14],-4.53%
same,inhibition,[15],2.2%
same,inhibition,[16],-0.55%
same,inhibition,[17],-2.69%
same,inhibition,[18],-0.19%
same,inhibition,[19],-0.28%
same,inhibition,[20],-0.85%
CC(C)c1ccc(-c2cc(-c3c[nH]nc3-c3ccccn3)ccn2)cc1,inhibition,[1],0.16%
same,inhibition,[2],0.18%
same,inhibition,[3],1.8%
same,inhibition,[4],0.29%
same,inhibition,[5],6.12%
same,inhibition,[6],-2.11%
same,inhibition,[7],2.26%
same,inhibition,[8],1.43%
same,inhibition,[9],-0.96%
same,inhibition,[10],1.06%
same,inhibition,[11],2.71%
same,inhibition,[12],0.42%
same,inhibition,[13],0.34%
same,inhibition,[14],1.32%
same,inhibition,[15],1.31%
same,inhibition,[16],0.6%
same,inhibition,[17],3.57%
same,inhibition,[18],0%
same,inhibition,[19],3.39%
same,inhibition,[20],1.14%
COC(=O)Nc1nc2ccc(Oc3ccc(NC(=O)Nc4cc(C(F)(F)F)ccc4F)cc3)cc2s1,inhibition,[1],3.25%
same,inhibition,[2],1.85%
same,inhibition,[3],9.94%
same,inhibition,[4],36%
same,inhibition,[5],78.1%
same,inhibition,[6],11.2%
same,inhibition,[7],47.1%
same,inhibition,[8],-0.17%
same,inhibition,[9],1.02%
same,inhibition,[10],6.26%
same,inhibition,[11],40%
same,inhibition,[12],4.21%
same,inhibition,[13],11.5%
same,inhibition,[14],1.19%
same,inhibition,[15],-0.75%
same,inhibition,[16],2.35%
same,inhibition,[17],22.1%
same,inhibition,[18],2.96%
same,inhibition,[19],37.3%
same,inhibition,[20],8.71%
CN(c1ccc(NC(=O)NCCN2CCOCC2)cc1)c1ccnc(Nc2ccc(CS(C)(=O)=O)cc2)n1,inhibition,[1],1.61%
same,inhibition,[2],3.44%
same,inhibition,[3],11.3%
same,inhibition,[4],13.6%
same,inhibition,[5],30.7%
same,inhibition,[6],56.4%
same,inhibition,[7],83.7%
same,inhibition,[8],8.58%
same,inhibition,[9],-0.59%
same,inhibition,[10],3.48%
same,inhibition,[11],6.95%
same,inhibition,[12],1.4%
same,inhibition,[13],8.5%
same,inhibition,[14],0.58%
same,inhibition,[15],2.72%
same,inhibition,[16],4.55%
same,inhibition,[17],7.4%
same,inhibition,[18],3.94%
same,inhibition,[19],7.38%
same,inhibition,[20],6.1%
Cc1nnc(-c2cccc(-c3ccc(C(=O)NCC4CC4)cc3)c2)o1,inhibition,[1],0.59%
same,inhibition,[2],5.74%
same,inhibition,[3],2.02%
same,inhibition,[4],3.18%
same,inhibition,[5],1.49%
same,inhibition,[6],1.38%
same,inhibition,[7],4.66%
same,inhibition,[8],-2.89%
same,inhibition,[9],-4.07%
same,inhibition,[10],4.15%
same,inhibition,[11],4.17%
same,inhibition,[12],5.35%
same,inhibition,[13],7.53%
same,inhibition,[14],4.93%
same,inhibition,[15],7.42%
same,inhibition,[16],8.68%
same,inhibition,[17],6.82%
same,inhibition,[18],7.4%
same,inhibition,[19],5.64%
same,inhibition,[20],-0.41%
COc1ccc2ncn(-c3cc(O[C@H](C)c4ccccc4C(F)(F)F)c(C(N)=O)s3)c2c1,inhibition,[1],3.29%
same,inhibition,[2],0.34%
same,inhibition,[3],1.98%
same,inhibition,[4],-2.14%
same,inhibition,[5],1.15%
same,inhibition,[6],-1.48%
same,inhibition,[7],8.06%
same,inhibition,[8],-1.49%
same,inhibition,[9],-1.84%
same,inhibition,[10],-0.34%
same,inhibition,[11],2.75%
same,inhibition,[12],-2.36%
same,inhibition,[13],1.07%
same,inhibition,[14],2.16%
same,inhibition,[15],2.62%
same,inhibition,[16],-0.46%
same,inhibition,[17],-2.23%
same,inhibition,[18],-1.03%
same,inhibition,[19],-0.82%
same,inhibition,[20],-0.27%
